ANO1 activ – activators or potentiators of mouse TMEM16A chloride channel. Q8BHY3. HEK293 TMEM16A/YFP-H148Q/I152L, iodide quench fluorescence; hits give low values. B-score at 10 µM. hit rate 0.3% among 340,000. AID 623877;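 active = fluorescence-ratio B-score plate-corrected deviation score at least 3 library SD below zero, with starting fluorescence score within 5 deviations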;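 also: channel opened by trigger with iodide after compound preincubation; score built on the fluorescence ratio of max minus min over baseline; more negative score means more quench and so TMEM16A activation or potentiation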
ANO1 block – mouse TMEM16A channel inhibition, primary screen | HEK293 TMEM16A/YFP iodide influx fluorescence, ionomycin | hit rate 1.2% among 310,000 | normalized B-score (activity score, 25-100; higher = stronger inhibition) at 10 µM;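 active = ratio plate-corrected score three or more library SD toward inhibition, starting fluorescence score within five deviations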;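 also: score derived from kinetic fluorescence span divided by baseline fluorescence per well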
CHT allo act – allosterically activates the human high affinity choline transporter | Q9GZV3 | CHT-expressing cells, membrane potential dye, choline EC20; hits give high values; LV-AA mutant CHT in HEK293 cells | B-score at 10 µM | hit rate 0.49% among 310,000 | AID 488977;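 active = initial fluorescence not abnormally high and integrated response B-score, plate-corrected, over 3 SD above library mean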
CHT block – inhibitors of human choline transporter CHT. Q9GZV3. CHT-expressing cells, membrane potential dye, choline response; hits give low values. B-score at 10 µM. hit rate 0.86% among 310,000;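 active = B-score over 3 SD under the library average, and starting fluorescence ratio not unusually high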;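 also: choline stimulus applied at its EC90 after an EC20 pre-addition; B-score computed on integrated fluorescence ratio after choline addition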
TMEM16A reconf – TMEM16A (mouse) chloride channel inhibition, re-confirmation | HEK293 TMEM16A/YFP-H148Q, iodide quench fluorescence; ionomycin added to raise cell calcium | inhibition, % at 10 µM | AID 652189 | shares compounds with ANO1 block | hit rate 39% among 2,300;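 active = mean duplicate percent inhibition, scaled so buffer wells are 0 and the reference blocker 100, over three buffer SD above buffer mean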
HEK293 Ca mobil – counter-screen for TMEM16A inhibitors: effect on calcium mobilization; shares compounds with ANO1 block; TMEM16A/YFP HEK293, Fluo4 calcium mobilization; calcium response (% of ionomycin), % at 10 µM; hit rate 2% among 2,300; AID 652231;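 active = duplicate-averaged calcium signal over 20% of the ionomycin maximum, relative to buffer baseline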;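 also: each well's signal is peak minus trough fluorescence divided by its pre-addition baseline; 0% = buffer wells and 100% = ionomycin wells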
YFP-HEK293 quench – counter-screen for TMEM16A inhibitors: effect in parental YFP-HEK293 cells; AID 652233; iodide YFP quench, ionomycin; shares compounds with ANO1 block; YFP ratio F(max-min)/F0 at 10 µM; 2,300 tested, under 10 active;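 active = yellow fluorescent protein signal ratio exceeding the buffer control mean by over 5 SD of those controls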;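 also: ratio is mean of duplicate wells from kinetic YFP trace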
ClC-1 rat inh – selectivity of TMEM16A inhibitors: inhibition of rat ClC-1 chloride channel. shares compounds with ANO1 block. ratio percent, % at 10 µM. 2,300 tested, under 10 active. CHO ClC-1-YFP, iodide influx fluorescence quench; iodide control reads 0, buffer control 100;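 active = duplicate-mean ratio percent above the mean of iodide-only control wells, which defines zero, plus 5 of their SD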;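 also: higher percent means stronger block of ClC-1 iodide influx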
Numbers without * were called inactive; i = inactive; . = no result shown. Only some compounds are listed: those with a hit (about 2.3% of all), similar ones and a draw of the others.

SMILES	ANO1 activ	ANO1 block	CHT allo act	CHT block	TMEM16A reconf	HEK293 Ca mobil	YFP-HEK293 quench	ClC-1 rat inh
Cc1ccc(S(=O)(=O)N(C)c2ccc(OCC(=O)Nc3nc4ccccc4s3)cc2)cc1	i	i	i	i	i	i	-0.85	-16
C=CCc1cc(Cl)ccc1OC(=O)Nc1cccc(Cl)c1	i	i	i	i	.	.	.	.
CN(C)S(=O)(=O)c1cccc(NC(=O)c2ccc(N3CCOCC3)c([N+](=O)[O-])c2)c1	i	i	i	i	.	.	.	.
CCCCn1c(SCc2ccc(C(=O)OC)o2)nc2cc(S(N)(=O)=O)ccc21	i	25*	i	i	18%*	i	-1.1	-13
COc1ccc(OCCC(=O)OCC(=O)NC(=O)NC(C)(C)C)cc1	i	i	i	i	i	i	-1.2	-12
Cc1cc(C)c2c(n1)SCC(=O)N2CC(=O)Nc1ccccc1Cl	i	i	i	i	.	.	.	.
Brc1ccc(-c2cnc3n2CCCC3)cc1	i	i	i	i	.	.	.	.
Cc1ccc(NC(=O)COC(=O)CNC(=O)C2CCCCC2)c(Br)c1	i	i	i	i	.	.	.	.
CCOC(=O)c1sc(NC(=O)CSc2nc3c(c(-c4ccc(OC)cc4)c2C#N)CCCC3)c(C#N)c1C	i	i	i	i	.	.	.	.
O=C(CCc1nc2ccccc2c(=O)[nH]1)NCCN1C(=O)S/C(=C\c2ccc(Cl)cc2Cl)C1=O	i	25*	i	i	i	i	-1	-6
CN(CCC#N)C(=O)COC(=O)c1c2c(nc3ccccc13)/C(=C\c1ccco1)CC2	i	.	.	.	.	.	.	.
CC(=O)OC1CC(C)N(C(=O)c2ccccc2)c2ccc(C)cc21 (stereo unspecified)	i	100*	i	i	i	i	-1.1	-5
NC(=O)NC(=O)COC(=O)CCCc1c[nH]c2ccccc12	i	100*	i	i	i	i	-1	-14
C/C(=N\NC(=O)C1(C)CC1(Br)Br)c1cccc(NC(=O)c2ccc(C)o2)c1 (stereo unspecified)	i	25*	i	i	i	i	-1.1	-6
Fc1ccc(CCNC(=S)Nc2ccc(F)c(Cl)c2)cc1	-4.7*	100*	i	i	37%*	i	-1.1	-14
CC(C)(Oc1ccc(Cl)cc1)C(=O)Nc1c2c(nn1C(C)(C)C)CS(=O)(=O)C2	i	i	i	i	.	.	.	.
CCN(CC)S(=O)(=O)c1cc(-c2nnc(-c3ccc(Br)cc3)o2)ccc1Cl	i	25*	i	i	i	i	-0.86	-12
CCOC(=O)C1(Cc2ccccc2Cl)CCN(Cc2csc(C(C)=O)c2)CC1	i	25*	i	i	i	i	-1.1	-9
Cc1ccc(-c2nc(CS(=O)CC(=O)NCCC(C)C)c(C)o2)cc1 (stereo unspecified)	i	i	i	i	.	.	.	.
COc1ccc(Cl)cc1NC(=O)CSc1nc(Nc2ccccc2)nc(N2CCOCC2)n1	i	i	i	i	.	.	.	.
O=C(COC(=O)C1(c2ccc(F)cc2)CCCC1)Nc1ncc(C(F)(F)F)cc1Cl	i	100*	i	i	55%*	i	-0.82	-11
Cn1c(CNS(=O)(=O)c2ccc(F)cc2)n[nH]c1=S	i	100*	i	i	i	i	-1	-10
COc1ccc(-c2nnc(SCc3nnc(-c4cccs4)o3)n2CC2CCCO2)cc1 (stereo unspecified)	i	i	i	i	.	.	.	.
Cc1ccc(-c2noc(CCCC(=O)NC3CCCC3)n2)cc1	i	25*	i	i	i	i	-1.1	-12
Cc1ccc(CNC(=O)C2CCCN(c3ncnc4c3nc3n4CCCCC3)C2)cc1 (stereo unspecified)	i	i	i	i	.	.	.	.

Source: PubChem BioAssay (Johns Hopkins Ion Channel Center)
